{"source": "paper PMC4336329", "about": "(PLoS ONE, 2015)", "note": "Hit rate of the full screen: of about 310,000 compounds, about 14,000 (4.5%) showed an effect of 50% or more. Effects have a minus sign here. The sample as a whole holds a higher share of strong results than the screen did.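 Also: peak tail current of the secondary pulse compared with the same well before compound.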", "data": [{"biological_target": "human ether-à-go-go-related gene (hERG) potassium channel (human, UniProt Q12809)", "sequence (Q12809 whole entry, looked up)": "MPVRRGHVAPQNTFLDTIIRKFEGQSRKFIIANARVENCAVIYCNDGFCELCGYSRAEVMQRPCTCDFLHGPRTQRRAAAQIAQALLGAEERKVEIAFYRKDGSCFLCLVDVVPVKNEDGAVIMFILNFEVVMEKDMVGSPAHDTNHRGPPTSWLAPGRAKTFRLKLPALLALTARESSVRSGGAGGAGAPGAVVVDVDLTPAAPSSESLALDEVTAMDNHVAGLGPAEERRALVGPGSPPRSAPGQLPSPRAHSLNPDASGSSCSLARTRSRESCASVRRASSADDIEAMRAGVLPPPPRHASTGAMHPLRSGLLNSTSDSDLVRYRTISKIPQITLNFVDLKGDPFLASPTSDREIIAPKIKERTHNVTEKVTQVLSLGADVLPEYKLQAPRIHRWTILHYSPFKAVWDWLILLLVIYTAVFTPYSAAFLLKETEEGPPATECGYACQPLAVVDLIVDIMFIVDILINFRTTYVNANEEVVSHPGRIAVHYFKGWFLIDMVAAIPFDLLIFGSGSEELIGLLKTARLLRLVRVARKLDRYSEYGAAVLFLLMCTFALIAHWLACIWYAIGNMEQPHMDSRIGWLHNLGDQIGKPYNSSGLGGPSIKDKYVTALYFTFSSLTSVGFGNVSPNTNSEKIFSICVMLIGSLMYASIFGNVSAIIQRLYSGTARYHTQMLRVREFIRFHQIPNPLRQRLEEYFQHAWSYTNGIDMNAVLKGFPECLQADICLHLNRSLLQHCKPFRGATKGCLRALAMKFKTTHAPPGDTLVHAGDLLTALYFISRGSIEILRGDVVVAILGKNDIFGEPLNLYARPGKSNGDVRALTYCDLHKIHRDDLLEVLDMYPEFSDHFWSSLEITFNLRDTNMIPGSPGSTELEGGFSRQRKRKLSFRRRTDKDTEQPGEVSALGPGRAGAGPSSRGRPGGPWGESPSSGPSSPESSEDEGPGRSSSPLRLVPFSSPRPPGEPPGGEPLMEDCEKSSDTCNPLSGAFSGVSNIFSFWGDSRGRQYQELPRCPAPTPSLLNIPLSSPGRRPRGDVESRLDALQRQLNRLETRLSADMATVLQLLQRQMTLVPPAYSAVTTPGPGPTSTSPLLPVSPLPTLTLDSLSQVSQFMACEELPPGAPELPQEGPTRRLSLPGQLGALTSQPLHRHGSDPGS", "experiment": "primary screen, population patch clamp on CHO cells stably expressing hERG; higher = less effect of the substance", "units": {"hERG current change (%, negative = inhibition) at 10uM": "%"}, "values": [{"smiles": "CN(CCc1ccccn1)Cc1ccc(Cl)cc1", "hERG current change (%, negative = inhibition) at 10uM": -53.7}, {"smiles": "O=C(C1CCN(S(=O)(=O)c2cnc[nH]2)CC1)N1CCN(Cc2ccc3c(c2)OCO3)CC1", "hERG current change (%, negative = inhibition) at 10uM": 0.674}, {"smiles": "Cc1cc(CN2CCN(CC(=O)Nc3cc(C(F)(F)F)ccc3-n3cncn3)CC2)no1", "hERG current change (%, negative = inhibition) at 10uM": -69.8}, {"smiles": "O=P(Nc1c(Cl)cccc1Cl)(c1ccccc1)c1nc2c(s1)CCCC2", "note": "(stereo not drawn)", "hERG current change (%, negative = inhibition) at 10uM": 10}, {"smiles": "CCOC(=O)C1=NN(c2ccc(F)cc2)C2=NC(C)=C(C(=O)OC)C(c3cccs3)N12", "note": "(stereo not drawn)", "hERG current change (%, negative = inhibition) at 10uM": -2.17}, {"smiles": "COc1cc(OC)c(/C=N/n2c(C3CCCCC3)n[nH]c2=S)c(OC)c1", "hERG current change (%, negative = inhibition) at 10uM": 22.6}, {"smiles": "COc1ccc(C(=O)CCC(=O)Nc2ccc(Cl)cc2)cc1", "hERG current change (%, negative = inhibition) at 10uM": 11.2}, {"smiles": "COc1ccc(CNC(=O)CCC(=O)N2CCN(S(=O)(=O)c3ccc(Cl)cc3)CC2)cc1", "hERG current change (%, negative = inhibition) at 10uM": 22.3}, {"smiles": "CCOc1ccccc1NC(=O)CN1CCN(C(=O)C2CCCO2)CC1", "note": "(stereo not drawn)", "hERG current change (%, negative = inhibition) at 10uM": -10.6}, {"smiles": "CC1CCCCN1C(=O)COC(=O)c1cc(-c2cccs2)nn1-c1ccccc1", "note": "(stereo not drawn)", "hERG current change (%, negative = inhibition) at 10uM": 0.387}, {"smiles": "O=C(NCCc1c[nH]c2ccccc12)/C(=C/c1cccnc1)NC(=O)c1ccccc1", "hERG current change (%, negative = inhibition) at 10uM": -14.3}, {"smiles": "COc1ccc(-c2c(C#Cc3ccsc3)c3cc(-c4ccc5[nH]ccc5c4)ccc3n2C)cc1", "hERG current change (%, negative = inhibition) at 10uM": 24.1}, {"smiles": "COC(=O)C1=C(C(=O)OC)[C@@H]2N(C)c3ccc(OC)cc3[C@@]23C[C@@H](C(=O)OC)N(C(=O)c2cccs2)C3=N1", "hERG current change (%, negative = inhibition) at 10uM": -68.3}, {"smiles": "Cc1ccc(NC(=O)COC(=O)Cc2cccs2)cc1S(=O)(=O)N1CCOCC1", "hERG current change (%, negative = inhibition) at 10uM": -23.5}, {"smiles": "COc1cccc(C2=NNC(=NCc3ccccc3)SC2)c1", "hERG current change (%, negative = inhibition) at 10uM": -42.6}, {"smiles": "Cc1cccc(NC(=O)CSCC(=O)N2CCN(Cc3ccc4c(c3)OCO4)CC2)c1", "hERG current change (%, negative = inhibition) at 10uM": -23.3}, {"smiles": "CCCN(CCC)CCCNC(=O)c1cn(CC)c2ccc(S(=O)(=O)N3CCc4ccccc4C3)cc2c1=O", "hERG current change (%, negative = inhibition) at 10uM": -69.9}, {"smiles": "CC(Cc1n[nH]c(=S)o1)c1ccccc1", "note": "(stereo not drawn)", "hERG current change (%, negative = inhibition) at 10uM": 20.7}, {"smiles": "CCCCc1cc(=O)oc2c(C)c(OCC(=O)NCCN3CCOCC3)ccc12", "hERG current change (%, negative = inhibition) at 10uM": -82.1}, {"smiles": "CCOc1ccc(NC(=O)CSc2nc3nc4c(cc3c(=O)n2CC)COC(C)(C)C4)cc1", "hERG current change (%, negative = inhibition) at 10uM": 0.831}, {"smiles": "O=C(c1ccc(S(=O)(=O)NCc2ccco2)cc1)N1CCN(c2ccc(F)cc2)CC1", "hERG current change (%, negative = inhibition) at 10uM": -31.5}, {"smiles": "COc1cccc(CN2C(=O)CCC2(C)C(=O)NC2CCCCCC2)c1", "note": "(stereo not drawn)", "hERG current change (%, negative = inhibition) at 10uM": -11.7}, {"smiles": "COc1cc(/C=C(\\C#N)c2nc3ccccc3[nH]2)cc(Br)c1OCc1ccccc1", "hERG current change (%, negative = inhibition) at 10uM": 0.571}, {"smiles": "Cn1c(SCC(=O)Nc2ccc(F)cc2)nnc1C1CC1", "hERG current change (%, negative = inhibition) at 10uM": 4.27}, {"smiles": "CCn1c(SCc2nc3ccccc3[nH]2)nnc1-c1ccc(OC)cc1", "hERG current change (%, negative = inhibition) at 10uM": -1.72}, {"smiles": "Cc1cccc(OCC(=O)N/N=C/c2cc([N+](=O)[O-])ccc2N2CCOCC2)c1", "hERG current change (%, negative = inhibition) at 10uM": -9.73}, {"smiles": "CCCCCn1c(=O)c(C(=O)Nc2cccc(C)c2)c(O)c2ccccc21", "hERG current change (%, negative = inhibition) at 10uM": 20.7}, {"smiles": "CCN(CC(=O)Nc1ccc(NC(C)=O)cc1)C(=O)/C=C/c1ccc2c(c1)OCO2", "hERG current change (%, negative = inhibition) at 10uM": 0.823}, {"smiles": "COc1ccc(N(CC(=O)Nc2ccc(F)c(F)c2)S(=O)(=O)c2c(C)[nH]c(=O)[nH]c2=O)cc1", "hERG current change (%, negative = inhibition) at 10uM": 19.9}, {"smiles": "CCOC(=O)N1CCC(NC(=O)C(NS(=O)(=O)c2ccc3c(c2)CCN3C(=O)CC)C(C)C)CC1", "note": "(stereo not drawn)", "hERG current change (%, negative = inhibition) at 10uM": -6.47}, {"smiles": "COc1ccc(NC(=O)CSc2n[nH]c(-c3ccco3)n2)cc1", "hERG current change (%, negative = inhibition) at 10uM": -2.42}, {"smiles": "CC(=O)c1ccc(C(=O)N2CCC(CO)(Cc3cccc(C(F)(F)F)c3)CC2)cc1", "hERG current change (%, negative = inhibition) at 10uM": -74.6}, {"smiles": "COc1ccc(N(C(=O)Cn2nnc3ccccc32)C(C(=O)NCc2ccco2)c2cccnc2)cc1", "note": "(stereo not drawn)", "hERG current change (%, negative = inhibition) at 10uM": 9.77}, {"smiles": "COCCCn1c(=N)c(C(=O)NC2CCCCC2)cc2c(=O)n3ccccc3nc21", "hERG current change (%, negative = inhibition) at 10uM": -78.8}, {"smiles": "O=C1C2C3CCCC3=C3CCCC3C2C(=O)N1c1ccccc1", "note": "(stereo not drawn)", "hERG current change (%, negative = inhibition) at 10uM": 1.8}, {"smiles": "O=c1n(Cc2ccc(Cl)cc2)c2sc3c(c2c2ncnn12)CCCC3", "hERG current change (%, negative = inhibition) at 10uM": -39.1}, {"smiles": "Cc1cccc(CS(=O)(=O)c2ncc(CO)n2C)c1", "hERG current change (%, negative = inhibition) at 10uM": 16}, {"smiles": "Cc1cc(CN2CCC(n3nccc3NC(=O)c3ccccc3Cl)CC2)cc(C)c1O", "hERG current change (%, negative = inhibition) at 10uM": -74.2}, {"smiles": "O=C(Nc1ccc(Cl)cc1)N1CCN(C(=O)C2CCCO2)CC1", "note": "(stereo not drawn)", "hERG current change (%, negative = inhibition) at 10uM": 14.9}, {"smiles": "c1ccc2c(NC3CCCC3)nnc(NC3CCCC3)c2c1", "hERG current change (%, negative = inhibition) at 10uM": -74.9}, {"smiles": "CC(=O)Nc1c(C)nn(C(C)=O)c1C", "hERG current change (%, negative = inhibition) at 10uM": 16.4}, {"smiles": "Cc1ccc(CSc2nc3ccccc3c(=O)n2CCCC(=O)NCc2ccco2)cc1", "hERG current change (%, negative = inhibition) at 10uM": -2.71}]}]}
